Molecules are shown by their SMILES. “And” between values parts separate entries of the source, which are not always exact repeats. Identical values can stand only once. Compounds without any hit were thinned out: in the full panel of roughly 83,000, 20% have a hit.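 Growth was measured after 48 h exposure to one concentration of compound in 96-well plates. Values under 10 count as active.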 The source made the active and inactive calls.

The assay concerns UACC-62 melanoma. Put plainly: NCI-60 one-dose screen, 48 h (100 = growth as untreated, 0 = no growth, -100 = all killed). The note with it: 10 µM unless noted.
As for `O=C1C=Cc2ccccc2C1=O`, the growth was 100% (inactive).

Turning to `COC1CC2C=C(C)/C=C/C=C/C(=O)NC(c3ccccc3)C/C=C/CCC(O)CC(=O)C2=C1O` (stereo not given), the growth is -89.3% (active).

For the molecule `Cc1ccc(NC(=O)CBr)cc1`, the growth was 86.8% (inactive).

Regarding `CCOC(=O)c1[nH]cnc1/N=N/N(C)N`, the growth was 75.8% [100 µM] (inactive) and -1.61% [100 µM] (active).

Take `COc1cc2c3cc1Oc1c(OC)c(OC)cc4c1C(Cc1ccc(cc1)Oc1cc(ccc1O)CC3N(C)CC2)N(C)CC4` (stereo not given): the growth was -16.8% [100 µM] (active) and -81.7% [100 µM] (active).

As for `Cc1ccc(C(=O)C2C(c3ccccc3)N2C2CCCCC2)cc1` (stereo not given), the growth is 102% (inactive) and 91.2% (inactive).

As to `COc1cc(/C=C/[N+](=O)[O-])cc(OC)c1OC`, the growth was -26.9% (active).

As for `O=C(CBr)Nc1ccc(Cl)cc1`, the growth is 71.6% (inactive).

For the molecule `CC(C)c1cc([N+](=O)[O-])cc([N+](=O)[O-])c1O`, the growth was 98.1% (inactive).

As for `COc1ccccc1/C=C/[N+](=O)[O-]`, the growth is 73% (inactive).

As for `O=C(CCl)Nc1ccc(Cl)cc1`, the growth is 47.1% (inactive).

On to `C[C@]12CC[C@H]3[C@@H](CCC4=CC(=O)CC[C@@H]43)[C@@H]1CC[C@@H]2OC(=O)N(CCCl)N=O`, for which the growth was 20.6% (inactive).

As for `NNc1ccccc1`, the growth was 40.4% (inactive).

With `COc1ccc(/C=C(\C)[N+](=O)[O-])cc1OC`, the growth is 32.7% (inactive).

With `C[C@H]1CC[C@@]2(NC1)O[C@H]1C[C@H]3[C@@H]4CC[C@H]5C[C@@H](O)CC[C@]5(C)[C@H]4CC[C@]3(C)[C@H]1[C@@H]2C`, the growth is 8.84% [100 µM] (active) and 2.39% [100 µM] (active).

The values above are taken from PubChem BioAssay (NCI).
